# PubChem BioAssay
# Unmarked numbers belong to inactive results. The list shows a part of the results. Activity calls are given as the source filed them.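 How the source made its calls, unless noted: active means inhibition above the hit cutoff set in the earlier primary screen (cut at about 27% in these data); inactive means the rest.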
# Columns and labels:
# [1] = molecular target: Protein phosphatase methylesterase 1 (Homo sapiens) (UniProt Q9Y570); experiment: PME-1 inhibitor activity retest, confirmation, biochemical, fluorescence polarization, FP-Rh probe, triplicate (AID 2171); details: recombinant PME-1, FP-Rh probe fluorescence polarization; at 5.9 µM; hits give high values;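 further: 0% = enzyme with DMSO and 100% = wells lacking PME-1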
# Chain of Protein phosphatase methylesterase 1 (Homo sapiens) (Q9Y570 whole entry, looked up): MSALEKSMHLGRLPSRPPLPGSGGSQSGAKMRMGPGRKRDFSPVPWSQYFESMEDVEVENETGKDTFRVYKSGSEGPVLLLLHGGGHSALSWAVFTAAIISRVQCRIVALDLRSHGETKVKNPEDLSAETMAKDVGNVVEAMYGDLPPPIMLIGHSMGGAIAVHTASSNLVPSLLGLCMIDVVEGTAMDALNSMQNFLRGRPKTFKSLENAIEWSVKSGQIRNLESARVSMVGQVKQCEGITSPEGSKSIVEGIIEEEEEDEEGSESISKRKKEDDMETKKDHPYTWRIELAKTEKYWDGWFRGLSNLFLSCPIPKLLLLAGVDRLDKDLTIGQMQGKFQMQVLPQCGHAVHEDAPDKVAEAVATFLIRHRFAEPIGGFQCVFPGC
# [2] = molecular target: Bcl-2-like protein 1 (Homo sapiens) (UniProt Q07817); experiment: Bcl-xL inhibitors blocking Bim BH3 binding, confirmation, counter-screen for MCL1 inhibitor project, biochemical, fluorescence polarization (AID 2166;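 active means inhibition above a cutoff equal to the mean inhibition of all tested compounds plus 3 SD, cut at about 30% in these data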); details: GST-Bcl-xL / FITC-Bim BH3 peptide FP binding; at 10.9 µM; hits give high values
# Chain of Bcl-2-like protein 1 (Homo sapiens) (Q07817 whole entry, looked up): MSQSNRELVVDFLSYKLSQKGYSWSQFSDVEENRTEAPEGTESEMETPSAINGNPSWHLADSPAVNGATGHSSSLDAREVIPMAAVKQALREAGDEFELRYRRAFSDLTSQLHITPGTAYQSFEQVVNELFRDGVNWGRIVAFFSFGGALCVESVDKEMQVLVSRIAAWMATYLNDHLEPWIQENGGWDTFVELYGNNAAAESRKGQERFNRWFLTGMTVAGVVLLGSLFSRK
# [3] = molecular target: Induced myeloid leukemia cell differentiation protein Mcl-1 (Homo sapiens) (UniProt Q07820); experiment: inhibitors of MCL1 binding to BIM-BH3, confirmation, biochemical, fluorescence polarization, triplicate (AID 2168;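 active means inhibition above the average of all tested compounds plus 3 SD, cut at about 40% in these data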;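 further: 0% = DMSO wells and 100% = unlabeled Bim-BH3 control peptide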); details: GST-MCL1 / FITC-Bim-BH3 fluorescence polarization; at 10.9 µM; hits give high values
# Chain of Induced myeloid leukemia cell differentiation protein Mcl-1 (Homo sapiens) (Q07820 whole entry, looked up): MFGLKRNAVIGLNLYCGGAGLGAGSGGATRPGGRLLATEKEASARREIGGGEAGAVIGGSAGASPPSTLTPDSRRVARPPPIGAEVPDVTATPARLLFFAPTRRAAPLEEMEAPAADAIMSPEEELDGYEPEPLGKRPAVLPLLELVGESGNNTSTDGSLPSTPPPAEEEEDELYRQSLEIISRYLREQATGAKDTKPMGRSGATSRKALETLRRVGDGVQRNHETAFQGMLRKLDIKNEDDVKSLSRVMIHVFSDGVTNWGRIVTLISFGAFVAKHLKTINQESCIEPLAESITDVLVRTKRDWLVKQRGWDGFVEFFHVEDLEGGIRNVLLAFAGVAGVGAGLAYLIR
# [4] = growth loss of phage-infected E. coli expressing H. pylori AddAB, confirmation, AddAB inhibitor project, absorbance, E. coli V3065, T4 phage, triplicate (AID 488942;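 active means mean inhibition above a set limit taken from the earlier primary screen, cut at about 13% in these data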;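 further: higher means less bacterial growth since AddAB block lets phage replicate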); details: OD, at 11.9 µM, hits give high values, T4 phage with gene 2 nonsense mutations
# [5] = growth loss of RecBCD+ E. coli with mutant T4 phage, counter-screen for AddAB inhibitor project, absorbance, V66 E. coli (AID 488955;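 active means mean inhibition above the mean of solvent-only control wells plus 3 SD, cut at about 4% in these data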;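 further: optical density read after an 18 h incubation at 37 °C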); details: OD growth, at 11.9 µM, hits give high values
# [6] = bacterial viability inhibition counter-screen, confirmation, counter-screen for AddAB inhibitor project, absorbance (AID 488956; in the data active means inhibition above about 25%); details: absorbance (AddAB counterscreen), at 11.9 µM, hits give high values
# [7] = growth loss of phage-infected RecBCD+ E. coli, confirmation, RecBCD inhibitor project, absorbance, E. coli V66, T4 gene 2 phage (AID 651982;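 active means mean inhibition over triplicates exceeding the hit threshold derived in the original primary screen, cut at about 11% in these data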); details: E. coli V66 + T4 2- phage, growth OD; at 11.9 µM; hits give high values
# [8] = E. coli viability inhibition, counter-screen for RecBCD inhibitor project, absorbance, high throughput (AID 651983; in the data active means inhibition above about 20%;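 further: E. coli strain V66 grown with compound alone and no phage infection; 0% = bacteria with DMSO vehicle only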); details: absorbance (OD) growth, at 11.9 µM, hits give high values
# [9] = growth loss of phage-infected AddAB-carrying E. coli, confirmation, counter-screen for RecBCD inhibitor project, absorbance, E. coli V3065, T4 phage (AID 651984;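 active means mean inhibition above the solvent-only control wells' mean plus 3 SD, cut at about 22% in these data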;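 further: higher means less bacterial growth from phage killing when AddAB is blocked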); details: E. coli expressing H. pylori AddAB + T4 phage, OD growth; at 11.9 µM; hits give high values; gene 2 mutant T4, recBCD-deleted host
# [10] = compounds interfering with TAMRA-BSA probe, counter-screen for TCR-CD3 interaction inhibitor project, biochemical, fluorescence, TAMRA-labeled BSA (AID 652035; in the data active means inhibition above about 23%;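 further: 0% = buffer low control and 100% = reference high control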); details: TAMRA-labeled BSA probe fluorescence counterscreen; at 9.4 µM; hits give high values
# [11] = tested on: T-cell receptor (TCR)-CD3 interaction, human; experiment: TCR-CD3 interaction inhibitors, retest, confirmation, biochemical, fluorescence, TAMRA-labeled TCR probe (AID 652036; in the data active means inhibition above about 19%); details: TAMRA-labeled TCR probe fluorescence binding assay; at 9.4 µM; hits give high values
# [12] = molecular target: Protein-arginine deiminase type-4 (Homo sapiens) (UniProt Q9UM07); experiment: human PAD4 inhibitors, confirmation, biochemical, fluorescence polarization (AID 488796;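 active means mean inhibition across replicates above the hit cutoff set by the earlier primary screen, cut at about 15% in these data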;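 further: inhibitors block active-site labeling by the probe so polarization falls; 0% = PAD4 with probe and DMSO and 100% = probe without PAD4 enzyme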); details: recombinant PAD4, RCA probe fluorescence polarization; at 6.36 µM; hits give high values
# Chain of Protein-arginine deiminase type-4 (Homo sapiens) (Q9UM07 whole entry, looked up): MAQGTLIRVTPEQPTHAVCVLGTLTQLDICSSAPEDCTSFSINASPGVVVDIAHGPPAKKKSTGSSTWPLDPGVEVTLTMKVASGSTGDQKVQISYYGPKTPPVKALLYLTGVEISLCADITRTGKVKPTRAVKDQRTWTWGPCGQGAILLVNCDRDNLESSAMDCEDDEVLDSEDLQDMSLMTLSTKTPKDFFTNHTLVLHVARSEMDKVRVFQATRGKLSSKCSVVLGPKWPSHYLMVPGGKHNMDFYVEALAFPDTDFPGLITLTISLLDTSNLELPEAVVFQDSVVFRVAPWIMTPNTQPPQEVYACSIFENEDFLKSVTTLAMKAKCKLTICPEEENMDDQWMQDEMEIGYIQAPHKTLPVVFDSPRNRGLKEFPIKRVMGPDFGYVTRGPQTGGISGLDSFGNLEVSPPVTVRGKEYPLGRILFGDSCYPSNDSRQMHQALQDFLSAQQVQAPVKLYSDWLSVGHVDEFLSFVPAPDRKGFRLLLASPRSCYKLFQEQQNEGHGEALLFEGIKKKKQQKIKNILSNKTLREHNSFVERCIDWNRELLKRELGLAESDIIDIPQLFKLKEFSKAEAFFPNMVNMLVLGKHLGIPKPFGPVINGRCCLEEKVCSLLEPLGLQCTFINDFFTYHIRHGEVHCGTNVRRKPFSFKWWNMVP
# [13] = molecular target: Insulin-degrading enzyme (Homo sapiens) (UniProt P14735); experiment: human IDE inhibitors in live cells, confirmation, fluorescence polarization, HEK cells, FAbetaB substrate (AID 435028;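 active means mean inhibition across triplicate wells above the cutoff set by the earlier primary insulin-degrading enzyme screen, cut at about 16% in these data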;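 further: 0% = DMSO wells and 100% = 60 µM reference IDE inhibitor Ii1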); details: FAbetaB cleavage, at 5.59 µM, hits give high values
# Chain of Insulin-degrading enzyme (Homo sapiens) (P14735 whole entry, looked up): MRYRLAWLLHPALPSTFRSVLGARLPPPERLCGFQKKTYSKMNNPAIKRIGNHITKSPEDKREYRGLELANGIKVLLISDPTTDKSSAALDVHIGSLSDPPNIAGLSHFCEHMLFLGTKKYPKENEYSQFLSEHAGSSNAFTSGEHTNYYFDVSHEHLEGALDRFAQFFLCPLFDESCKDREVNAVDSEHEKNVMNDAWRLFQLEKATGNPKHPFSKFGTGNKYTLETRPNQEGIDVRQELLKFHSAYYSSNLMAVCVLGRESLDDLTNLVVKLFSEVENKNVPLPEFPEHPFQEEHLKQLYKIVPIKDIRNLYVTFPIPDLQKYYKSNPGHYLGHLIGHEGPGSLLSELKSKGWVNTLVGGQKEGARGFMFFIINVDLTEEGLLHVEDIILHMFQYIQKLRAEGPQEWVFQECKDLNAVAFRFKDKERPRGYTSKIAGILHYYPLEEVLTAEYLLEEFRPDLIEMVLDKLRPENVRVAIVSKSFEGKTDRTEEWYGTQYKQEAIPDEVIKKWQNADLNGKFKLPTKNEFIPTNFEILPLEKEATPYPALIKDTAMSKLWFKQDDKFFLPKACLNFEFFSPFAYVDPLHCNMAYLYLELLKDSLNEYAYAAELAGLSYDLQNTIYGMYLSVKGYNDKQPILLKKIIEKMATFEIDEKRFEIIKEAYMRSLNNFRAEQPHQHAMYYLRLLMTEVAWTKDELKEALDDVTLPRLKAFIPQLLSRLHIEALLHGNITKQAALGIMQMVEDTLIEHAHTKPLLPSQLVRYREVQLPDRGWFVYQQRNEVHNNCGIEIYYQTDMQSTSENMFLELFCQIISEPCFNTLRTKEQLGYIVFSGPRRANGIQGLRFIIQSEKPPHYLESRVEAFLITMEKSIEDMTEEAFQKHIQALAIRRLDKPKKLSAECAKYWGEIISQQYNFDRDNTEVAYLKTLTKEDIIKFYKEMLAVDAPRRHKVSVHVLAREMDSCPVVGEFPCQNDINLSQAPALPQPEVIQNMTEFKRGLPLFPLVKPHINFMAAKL
# [14] = cytotoxicity in HEK cells, cytotoxicity control for IDE inhibitor project, cell-based, luminescence (AID 449730; in the data active means inhibition above about 22%;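 further: 0% = vehicle wells and 100% = reference cytotoxic drug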); details: HEK293 cytotoxicity, ATP luminescence; at 5.59 µM; hits give high values
# [15] = molecular target: Platelet-activating factor acetylhydrolase (Homo sapiens) (UniProt Q13093); experiment: pPAFAH (PLA2G7) enzyme inhibitors, confirmation, biochemical, fluorescence polarization, human (AID 463230;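 active means mean inhibition of the triplicate above the hit cutoff set for the earlier primary screen, cut at about 25% in these data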;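 further: 0% = enzyme with DMSO and 100% = wells lacking pPAFAH enzyme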); details: recombinant pPAFAH, FP-Rh probe fluorescence polarization; at 3.39 µM; hits give high values
# [16] = molecular target: (Lyso)-N-acylphosphatidylethanolamine lipase (Mus musculus) (UniProt Q8VD66); experiment: ABHD4 inhibitors, retest, confirmation, biochemical, fluorescence polarization, mouse (AID 720658;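 active means mean inhibition across replicates above the hit cutoff set in the primary screen, cut at about 30% in these data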;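 further: 0% = wild-type ABHD4 with DMSO and 100% = catalytically dead S159A mutant with DMSO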); details: purified mABHD4, FP-Rh probe fluorescence polarization; at 8.92 µM; hits give high values
# [17] = molecular target: Oxytocin receptor (Homo sapiens) (UniProt P30559); experiment: human OXTR agonists, confirmation, fluorescence, CHO-OTR cells, triplicate (AID 434963;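 active means mean activation above about 20% derived from the earlier single-dose screen, limit read from the data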;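 further: peak over minimum fluorescence ratio per well during a 100 second FLIPR read; 0% = DMSO alone and 100% = oxytocin high control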); details: Fluo-8 calcium fluorescence, agonist, at 3 µM, hits give high values
# [18] = molecular target: Vasopressin V1a receptor (Homo sapiens) (UniProt P37288); experiment: V1a receptor agonists, calcium signal, counter-screen for OXTR agonist project, triplicate, fluorescence, CHO-V1R cells (AID 434991;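 active means mean activation over triplicate exceeds the hit threshold set in the earlier primary screen, cut at about 20% in these data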;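 further: peak over basal fluorescence ratio within a 100 second read; 0% = DMSO alone and 100% = 3 nM vasopressin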); details: Fluo-8 calcium fluorescence, at 3 µM, hits give high values
# [19] = molecular target: Serine protease HTRA1 (Homo sapiens) (UniProt Q92743); experiment: HTRA1 protease inhibitors, retest, confirmation, biochemical, fluorescence polarization (AID 540248;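 active means mean inhibition over three repeats above a set limit taken from the earlier primary screen, cut at about 37% in these data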;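 further: 0% = HTRA1 with DMSO and 100% = wells lacking HTRA1; inhibitors block probe binding so polarization drops and inhibition rises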); details: recombinant HTRA1, FP-rhodamine activity-based probe, at 5.96 µM, hits give high values
# [20] = tested on: transactivating tegument protein VP16 (Human herpesvirus 1); experiment: VP16 transactivation reporter inhibitors, counter-screen for SRC2 inhibitor project, cell-based, luminescence, single concentration (AID 652007; in the data active means inhibition above about 36%); details: cell-based VP16 transactivation luciferase reporter, at 8.9 µM, hits give high values
# [21] = molecular target: Nuclear receptor coactivator 2 (Homo sapiens) (UniProt Q15596); experiment: SRC2 coactivator transcriptional activity inhibitors, confirmation, cell-based, luminescence, HEK293, triplicate (AID 652008;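 active means mean inhibition above 46.5%, the solvent-only control mean plus 3 SD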;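 further: 0% = DMSO-treated cells and 100% = Gossypol at 36 µM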); details: HEK293 GAL4-SRC2 luciferase reporter, at 8.9 µM, hits give high values
# Chain of Nuclear receptor coactivator 2 (Homo sapiens) (Q15596 whole entry, looked up, the tested form may be a part): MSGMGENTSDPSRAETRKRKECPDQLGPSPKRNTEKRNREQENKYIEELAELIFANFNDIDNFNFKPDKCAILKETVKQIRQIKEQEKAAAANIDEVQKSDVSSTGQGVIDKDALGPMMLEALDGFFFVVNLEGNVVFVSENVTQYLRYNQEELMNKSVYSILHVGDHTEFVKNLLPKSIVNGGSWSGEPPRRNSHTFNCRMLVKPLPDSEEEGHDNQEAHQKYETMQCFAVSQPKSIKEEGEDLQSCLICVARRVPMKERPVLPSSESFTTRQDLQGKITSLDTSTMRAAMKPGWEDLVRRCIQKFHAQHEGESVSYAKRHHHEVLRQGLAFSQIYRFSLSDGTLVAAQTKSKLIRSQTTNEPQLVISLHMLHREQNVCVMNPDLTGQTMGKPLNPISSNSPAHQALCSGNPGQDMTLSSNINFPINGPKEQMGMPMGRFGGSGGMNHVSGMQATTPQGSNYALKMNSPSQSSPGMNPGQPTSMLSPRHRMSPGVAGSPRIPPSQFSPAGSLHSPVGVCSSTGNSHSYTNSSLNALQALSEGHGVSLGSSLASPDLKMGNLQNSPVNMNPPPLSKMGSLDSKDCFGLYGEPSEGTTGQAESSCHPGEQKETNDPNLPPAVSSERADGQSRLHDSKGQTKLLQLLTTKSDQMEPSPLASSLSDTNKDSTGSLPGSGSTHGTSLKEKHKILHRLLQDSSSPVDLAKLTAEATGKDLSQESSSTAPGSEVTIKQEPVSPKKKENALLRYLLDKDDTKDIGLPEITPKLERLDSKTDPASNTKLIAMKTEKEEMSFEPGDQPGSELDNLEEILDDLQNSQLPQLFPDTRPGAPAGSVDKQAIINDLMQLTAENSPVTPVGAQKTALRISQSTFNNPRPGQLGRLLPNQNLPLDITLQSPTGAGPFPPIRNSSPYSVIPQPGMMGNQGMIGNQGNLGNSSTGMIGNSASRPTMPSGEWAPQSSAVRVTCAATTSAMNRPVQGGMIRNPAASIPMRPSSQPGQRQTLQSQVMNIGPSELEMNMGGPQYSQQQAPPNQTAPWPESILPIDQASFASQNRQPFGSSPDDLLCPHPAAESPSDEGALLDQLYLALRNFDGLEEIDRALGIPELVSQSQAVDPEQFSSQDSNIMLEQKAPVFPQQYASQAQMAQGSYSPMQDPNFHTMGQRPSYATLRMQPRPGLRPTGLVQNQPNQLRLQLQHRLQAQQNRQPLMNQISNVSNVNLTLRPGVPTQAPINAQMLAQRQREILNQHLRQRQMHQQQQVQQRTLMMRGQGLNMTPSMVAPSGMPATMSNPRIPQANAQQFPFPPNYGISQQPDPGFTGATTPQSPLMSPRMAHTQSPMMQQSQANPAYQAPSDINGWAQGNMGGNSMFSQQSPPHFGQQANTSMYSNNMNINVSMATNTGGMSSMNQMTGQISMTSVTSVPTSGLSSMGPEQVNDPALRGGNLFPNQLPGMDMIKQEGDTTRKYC
# [22] = molecular target: Oxysterols receptor LXR-beta (Homo sapiens) (UniProt P55055); experiment: LXR agonists, Gal4 luciferase reporter, confirmation, counter-screen for hcDAF-12 agonist project, cell-based, luminescence, HEK293, H. contortus campaign (AID 743027;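 active means mean percent activation of the reporter above a cutoff set as the average over tested compounds plus their standard deviation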); details: HEK293 Gal4-LXR tk-luc reporter, 24 h, at 6.8 µM, hits give high values, normalized: DMSO 0%, positive control 100%
# Chain of Oxysterols receptor LXR-beta (Homo sapiens) (P55055 whole entry, looked up, the tested form may be a part): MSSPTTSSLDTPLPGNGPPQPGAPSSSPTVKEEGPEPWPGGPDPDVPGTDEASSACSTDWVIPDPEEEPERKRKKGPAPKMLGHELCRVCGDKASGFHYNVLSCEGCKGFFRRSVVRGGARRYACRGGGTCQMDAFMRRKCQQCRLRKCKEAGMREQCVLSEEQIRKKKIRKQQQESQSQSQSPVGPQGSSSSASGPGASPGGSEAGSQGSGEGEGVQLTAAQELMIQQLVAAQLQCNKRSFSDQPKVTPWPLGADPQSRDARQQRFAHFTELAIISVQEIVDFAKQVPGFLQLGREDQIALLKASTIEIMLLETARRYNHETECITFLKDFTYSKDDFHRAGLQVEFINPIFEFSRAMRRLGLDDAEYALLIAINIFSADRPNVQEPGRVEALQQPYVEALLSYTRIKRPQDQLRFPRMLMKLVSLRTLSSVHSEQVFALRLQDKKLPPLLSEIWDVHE
# [23] = tested on: Nuclear hormone receptor DAF-12 (Haemonchus contortus); experiment: H. contortus DAF-12 receptor agonists, confirmation, cell-based, luminescence, HEK293, lit1-tk-luc, triplicate (AID 743032;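 active means mean activation across triplicate tests above the threshold derived from the earlier primary screen, cut at about 5.5% in these data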;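 further: 0% = DMSO only wells and 100% = 3 µM Δ7-dafachronic acid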); details: HEK293 hcDAF-12 lit1-tk-luc reporter, at 6.8 µM, hits give high values, % of Δ7-dafachronic acid response
# [24] = tested on: DAF-12 nuclear receptor (Heterodera glycines), GAL4-LBD fusion; experiment: H. glycines DAF-12 receptor agonists, confirmation, cell-based, luminescence, HEK293, GAL4-LBD fusion (AID 743050;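 active means mean activation over triplicate wells above the hit cutoff derived from the earlier primary screen, cut at about 11% in these data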;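 further: 0% = DMSO low control and 100% = 2 mM sodium butyrate high control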); details: HEK293 GAL4-hgDAF12 luciferase reporter, agonist mode; at 6.8 µM; hits give high values; percent of butyrate response
# [25] = molecular target: Oxysterols receptor LXR-beta (Homo sapiens) (UniProt P55055); experiment: LXR agonists, Gal4 luciferase reporter, confirmation, counter-screen for hgDAF-12 agonist project, cell-based, luminescence, HEK293, H. glycines campaign (AID 743051;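 active means mean activation of the triplicate above a set limit carried over from the primary screen, none filed active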); details: 24 h, at 6.8 µM, hits give high values
# [26] = molecular target: Glutathione S-transferase omega-1 (Homo sapiens) (UniProt P78417); experiment: GSTO1 inhibitor hit confirmation, counter-screen for RBBP9 inhibitor project, biochemical, fluorescence polarization, triplicate (AID 2176;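 active means inhibition above the primary screen's cutoff, its mean inhibition plus 3 SD, cut at about 35% in these data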;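 further: loss of polarization as inhibitors block binding of rhodamine sulfonate ester activity probe; 0% = GSTO1 with DMSO and 100% = wells lacking GSTO1 enzyme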); details: recombinant GSTO1, probe fluorescence polarization; at 5.96 µM; hits give high values
# Chain of Glutathione S-transferase omega-1 (Homo sapiens) (P78417 whole entry, looked up): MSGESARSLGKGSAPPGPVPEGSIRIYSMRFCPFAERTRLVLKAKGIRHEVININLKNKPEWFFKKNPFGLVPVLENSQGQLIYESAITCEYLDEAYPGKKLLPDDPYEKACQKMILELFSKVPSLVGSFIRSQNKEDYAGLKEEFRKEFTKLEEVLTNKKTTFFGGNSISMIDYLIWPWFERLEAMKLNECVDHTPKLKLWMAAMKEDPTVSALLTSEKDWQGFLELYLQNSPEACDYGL
compound,measurement,setting,value
Brc1ccc(N=NNc2ccccc2)cc1,inhibition,[1],31.4% (active)
CCN(CC)c1ccc(S(=O)(=O)N2CCOCC2)cc1NC(=O)CN1CCN(Cc2ccccc2)CC1,inhibition,[1],72.3% (active)
Cn1c(=O)c2c(nc(CN3CCN(C(c4ccccc4)c4ccccc4)CC3)n2CCCO)n(C)c1=O,inhibition,[1],23.8%
Nc1c(C(=O)Nc2cccc(C(=O)O)c2)sc2nc3c(cc12)CCCC3,inhibition,[1],30.8% (active)
O=[N+]([O-])c1ccc(C2Nc3cccc4cccc(c34)N2)cc1,inhibition,[1],35.9% (active)
CCCCCCC(=O)Nc1nc(C)c(-c2csc(Nc3cc(OC)ccc3OC)n2)s1,inhibition,[1],65% (active)
C=C1c2c(Cl)ccc(O)c2C(O)=C2C(=O)[C@]3(O)C(O)=C(C(N)=O)C(=O)[C@@H](N(C)C)[C@@H]3[C@@H](O)C12 (some centres undefined),inhibition,[2],37.7% (active)
same,inhibition,[3],79% (active)
same,inhibition,[4],102% (active)
same,inhibition,[5],101% (active)
same,inhibition,[6],104% (active)
same,inhibition,[7],102% (active)
same,inhibition,[8],105% (active)
same,inhibition,[9],104% (active)
same,inhibition,[10],-9.22%
same,inhibition,[11],20.7% (active)
Cc1nn(Cc2ccccc2)c(C)c1CNC(=O)c1ccc(F)c(S(=O)(=O)N2CCOCC2)c1,inhibition,[2],9.04%
same,inhibition,[3],4.37%
same,inhibition,[12],3.62%
CCn1cc(C(=O)NCCCN2CC(C)CC(C)C2)c(=O)c2cc(S(=O)(=O)N(C)C3CCCCC3)ccc21 (centres undefined),inhibition,[1],35.6% (active)
CCC(CNc1cc(OC)cc2cccnc12)NC1CCCCC1 (centres undefined),inhibition,[1],9.75%
CC(C)N=c1cc2n(-c3ccc(Cl)cc3)c3ccccc3nc-2cc1Nc1ccc(Cl)cc1,inhibition,[1],17.7%
Cc1[nH]c(N=Nc2ccccc2)nc1N=Nc1ccccc1,inhibition,[1],55.2% (active)
Cc1cc2nc3c(=O)n(Cc4ccccc4)c(=O)[nH]c3nc2cc1N,inhibition,[2],198% (active)
same,inhibition,[13],66.8% (active)
same,inhibition,[14],8.2%
same,inhibition,[15],29.3% (active)
same,inhibition,[16],82.2% (active)
CC(=O)Cc1cc(O)c2ccccc2c1OC(=O)c1ccc(Br)cc1,inhibition,[1],24.8%
N#C/C(=C/c1ccc(N2CCCCC2)o1)C(=O)NCCc1c[nH]c2ccccc12,activation,[17],33.6% (active)
same,activation,[18],52.1% (active)
same,inhibition,[13],150% (active)
same,inhibition,[14],5.73%
O=C(Nc1ccc(OC(F)(F)F)cc1)c1ccc2c(c1)no[n+]2[O-],inhibition,[19],69.4% (active)
Cc1ccc(Nc2nc(-c3ccc(O)cc3O)cs2)nc1,inhibition,[19],50.7% (active)
COC(=O)N1C(=O)[C@](c2ccccc2)(C2CCCC2)N1C(=O)OC,inhibition,[1],86.9% (active)
same,inhibition,[20],-1.09%
same,inhibition,[21],-4.92%
COc1cc(/C=N/Nc2nc3ccccc3s2)ccc1O,inhibition,[1],57.7% (active)
same,activation,[22],1.25%
same,activation,[23],12.4% (active)
same,activation,[24],18.2% (active)
same,activation,[25],0.97%
O=c1c(/C=N/O)coc2ccc(Cl)cc12,inhibition,[26],4.5%
